Compound activity deposited in PubChem by several laboratories.
PfM18AAP inh – PfM18AAP enzyme inhibition; hit rate 1.2% among 290,000; recombinant PfM18AAP, H-Glu-NHMec fluorogenic cleavage; inhibition, % at 7.35 µM;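 active = inhibition above the campaign mean inhibition over all tested compounds plus 3 SD, cut at about 28% in these data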;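 note: 0% = plate median of test compound wells and 100% = 2 mM ZnCl2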
HDAC3 inh – human HDAC3 inhibition. O15379. recombinant HDAC3, fluorogenic peptide/trypsin coupled, fluorescence. inhibition, % at 8.3 µM. hit rate 0.15% among 320,000. AID 2718; in the data active = inhibition above about 26%, passing the limit was not always enough; inconclusive = no clear call, values can overlap the other calls
Target sequence (O15379 whole entry, looked up): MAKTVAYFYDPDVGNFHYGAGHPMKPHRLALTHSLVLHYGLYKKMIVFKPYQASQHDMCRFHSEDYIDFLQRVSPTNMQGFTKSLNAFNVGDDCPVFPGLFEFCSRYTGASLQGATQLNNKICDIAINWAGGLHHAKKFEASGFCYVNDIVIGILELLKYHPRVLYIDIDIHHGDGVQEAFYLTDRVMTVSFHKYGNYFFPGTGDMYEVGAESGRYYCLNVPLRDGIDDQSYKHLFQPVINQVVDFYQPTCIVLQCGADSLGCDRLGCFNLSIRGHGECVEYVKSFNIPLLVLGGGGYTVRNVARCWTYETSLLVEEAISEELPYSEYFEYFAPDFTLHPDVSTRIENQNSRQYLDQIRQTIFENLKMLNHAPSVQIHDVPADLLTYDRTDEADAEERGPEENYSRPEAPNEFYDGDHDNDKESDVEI
p97 inhibitor – blocks human p97 ATPase activity. P55072. recombinant p97 ATPase, Kinase-Glo ATP luminescence, 3 h. inhibition, % at 8 µM. hit rate 0.42% among 220,000; in the data active = inhibition above about 15%;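 note: 0% = DMSO vehicle and 100% = wells lacking enzyme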
UBC9 SUMO inh – SUMOylation inhibition; P63279; HTRF SUMOylation assay, SAE1/SAE2 + UBC9, in vitro; inhibition, % at 35 µM; hit rate 0.36% among 290,000; in the data active = inhibition above about 50%, passing the limit was not always enough; inconclusive = no clear call, values can overlap the other calls
Target sequence (P63279 whole entry, looked up): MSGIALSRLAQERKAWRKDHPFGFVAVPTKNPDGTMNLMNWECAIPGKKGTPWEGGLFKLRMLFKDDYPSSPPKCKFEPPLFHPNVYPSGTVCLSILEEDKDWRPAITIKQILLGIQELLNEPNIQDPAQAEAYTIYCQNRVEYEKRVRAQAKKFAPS
G6PDH counter – counter-screen for G6PDH assay hits: L. mesenteroides G6PDH inhibition | AID 1020 | Purified L. mesenteroides G6PDH, diaphorase/resazurin coupled fluorescence, 45 min | inhibition, % at 5 µM | hit rate 0.12% among 200,000; in the data active = inhibition above about 50%
PHOSPHO1 block – inhibitors of human PHOSPHO1 phosphatase. Q8TCT1. recombinant PHOSPHO1, absorbance phosphatase assay. inhibition, % at 13.3 µM. hit rate 1.1% among 290,000; in the data active = inhibition above about 60%
p97 inh conf – confirmation of human p97 ATPase inhibitors | shares compounds with p97 inhibitor | recombinant p97 ATPase, Kinase-Glo ATP luminescence | inhibition, % at 8 µM | hit rate 44% among 760 | AID 1517;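 active = percent inhibition of p97 ATPase above a set limit, the primary screen's mean plus 3 SD, cut at about 15% in these data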;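 note: 0% = DMSO wells and 100% = wells lacking p97 protein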
An asterisk follows results filed as active. This is a sample that favours compounds with a hit; in the whole collection about 2.5% have one here.

Results for COc1ccc(N2C(=O)CC(SCc3ccc(Cl)cc3)C2=O)cc1 (centres undefined) ?
PfM18AAP inh: -15; HDAC3 inh: 1; p97 inhibitor: 0; UBC9 SUMO inh: 15; PHOSPHO1 block: 14

Results for Cc1ccc(C)c(NC(=S)Nc2cccc3cnccc23)c1 ?
PfM18AAP inh: 12; HDAC3 inh: 1; p97 inhibitor: 4; UBC9 SUMO inh: 99; G6PDH counter: 40; PHOSPHO1 block: 51

What do the screens show for `COc1cc(/C=C2\CC/C(=C\c3ccc(OCCO)c(OC)c3)C2=O)ccc1OCCO`?
PfM18AAP inh: 10; HDAC3 inh: 8; p97 inhibitor: 15*; UBC9 SUMO inh: 8; G6PDH counter: 2; PHOSPHO1 block: 15; p97 inh conf: 5

What do the screens show for `O=S(=O)(c1ccc(Br)s1)N1CCN(CCc2ccccc2)CC1`?
HDAC3 inh: 0

What do the screens show for `Cc1ccc(C)c(-n2c(N)c(C(N)=O)sc2=S)c1`?
PfM18AAP inh: 11; HDAC3 inh: 1; p97 inhibitor: 1

What do the screens show for `COC(=O)CSc1ccc2nnc(-c3ccc(OC)c(OC)c3)n2n1`?
PfM18AAP inh: -3; HDAC3 inh: 2; p97 inhibitor: 2; UBC9 SUMO inh: 9; G6PDH counter: -18; PHOSPHO1 block: -12

Results for CCN(CC)c1cc(C)c2cc(NC(=O)CNC(C)=O)ccc2n1 ?
PfM18AAP inh: 9; HDAC3 inh: 2; p97 inhibitor: 25*; UBC9 SUMO inh: 22; G6PDH counter: 5; PHOSPHO1 block: 4; p97 inh conf: 4

Results for CC1CCCCN1C(=O)C1COc2ccccc2O1 (centres undefined) ?
PfM18AAP inh: 2; HDAC3 inh: -3; UBC9 SUMO inh: -5; PHOSPHO1 block: 39

What do the screens show for `CCN(CC)C(=O)CSc1nnc(-c2ccccn2)n1Cc1ccccc1`?
PfM18AAP inh: -13; HDAC3 inh: 1; p97 inhibitor: -3; UBC9 SUMO inh: 28; PHOSPHO1 block: 40

Results for O=C(C[n+]1cccc(CNC(=O)c2ccc(OC(F)F)cc2)c1)Nc1ccc(F)cc1 ?
PfM18AAP inh: -5; HDAC3 inh: 1; p97 inhibitor: 3; UBC9 SUMO inh: 21; G6PDH counter: 15; PHOSPHO1 block: -10

How did COc1cccc(C=O)c1OCCN1C(=O)c2ccccc2C1=O do in these assays?
PfM18AAP inh: -6; HDAC3 inh: -8; UBC9 SUMO inh: 17; PHOSPHO1 block: 3

What do the screens show for `CC(C)(C)c1ccc(-c2csc(NNC3=NCCCCC3)n2)cc1`?
PfM18AAP inh: 14; HDAC3 inh: 2; p97 inhibitor: -1; UBC9 SUMO inh: 18; G6PDH counter: 8; PHOSPHO1 block: 45

How did CCOc1ccccc1CN1C(=O)c2ccccc2C1C(=O)NC(C)CC (centres undefined) do in these assays?
PfM18AAP inh: 3; HDAC3 inh: -10; p97 inhibitor: 19*; UBC9 SUMO inh: 4; G6PDH counter: 1; PHOSPHO1 block: 0; p97 inh conf: 9

Results for O=C(CN1C(=O)NC(c2ccccc2)(c2ccccc2)C1=O)NCCNCCO ?
PfM18AAP inh: -10; HDAC3 inh: 4; UBC9 SUMO inh: 16; PHOSPHO1 block: 19

How did O=[N+]([O-])c1ccc2c(c1)c(-c1ccccc1)nc1nncn12 do in these assays?
PfM18AAP inh: 5; p97 inhibitor: 34*; UBC9 SUMO inh: -2; G6PDH counter: 4; PHOSPHO1 block: 20; p97 inh conf: 4

Results for CCCn1nc([N+](=O)[O-])c(C(C#N)c2nc3ccccc3s2)c(Cl)c1=O (centres undefined) ?
PfM18AAP inh: 6; HDAC3 inh: 5; p97 inhibitor: 17*; UBC9 SUMO inh: 21; G6PDH counter: 3; PHOSPHO1 block: 23; p97 inh conf: 21*

What do the screens show for `CCOC(=O)C1=C(c2ccccc2)NC(N)=NC1c1ccc(OCc2ccc(C(=O)OC)cc2)cc1` (centres undefined)?
PfM18AAP inh: 2; HDAC3 inh: 7; p97 inhibitor: 33*; UBC9 SUMO inh: -49; PHOSPHO1 block: 27; p97 inh conf: 35*

What do the screens show for `COc1ccc(CCNC(=O)CCS(=O)(=O)c2ccc3c(c2)oc(=O)n3C)cc1OC`?
PfM18AAP inh: 1; HDAC3 inh: -1; UBC9 SUMO inh: 4; PHOSPHO1 block: 38

Results for COc1ccc(/C(O)=C2/C(=O)C(=O)N(c3ccccn3)C2c2ccc(F)cc2)cc1 (centres undefined) ?
PfM18AAP inh: 6; HDAC3 inh: 3; UBC9 SUMO inh: 20; PHOSPHO1 block: 37

What do the screens show for `O=C(NNC(=O)c1ccc[nH]1)c1cccc(C(F)(F)F)c1`?
PfM18AAP inh: 1; HDAC3 inh: 4; UBC9 SUMO inh: -8; PHOSPHO1 block: 14

What do the screens show for `COc1ccc(C2c3sc(=O)[nH]c3SCC2C(N)=O)cc1` (centres undefined)?
PfM18AAP inh: -46; HDAC3 inh: 5; p97 inhibitor: 5; UBC9 SUMO inh: 14; PHOSPHO1 block: 28

What do the screens show for `CN(C)S(=O)(=O)NCCNC(=O)c1cc(OCC(F)(F)F)ccc1OCC(F)(F)F`?
PfM18AAP inh: 3; HDAC3 inh: 0; p97 inhibitor: -3; UBC9 SUMO inh: 0; G6PDH counter: 4; PHOSPHO1 block: 32

What do the screens show for `C=CCN(C(=O)CCC(=O)Nc1cc(C)on1)C(C(=O)NC(C)(C)C)c1ccc(OC)cc1` (centres undefined)?
PfM18AAP inh: -2; HDAC3 inh: 2; UBC9 SUMO inh: 5; PHOSPHO1 block: 9

What do the screens show for `CCOc1ccccc1Nc1nc(-c2sc(NC(=O)c3ccco3)nc2C)cs1`?
PfM18AAP inh: 3; HDAC3 inh: -2; p97 inhibitor: 0; UBC9 SUMO inh: -5; G6PDH counter: 7; PHOSPHO1 block: 50

What do the screens show for `CC1CCc2nc(N)c(C#N)c(-c3cccnc3)c2C1` (centres undefined)?
PfM18AAP inh: 3; HDAC3 inh: -4; p97 inhibitor: 26*; UBC9 SUMO inh: -13; G6PDH counter: 13; PHOSPHO1 block: -24; p97 inh conf: 5

Results for C#CCOCCOCCOCCNc1nc(N2CCN(C(=O)[C@H](Cc3cc4ccccc4[nH]3)n3cc([C@@H](N)CC(C)C)nn3)CC2)nc(N2CCN(C(=O)[C@H](Cc3cc4ccccc4[nH]3)n3cc([C@@H](N)CC(C)C)nn3)CC2)n1 ?
PfM18AAP inh: 0; HDAC3 inh: -1; p97 inhibitor: 27*; UBC9 SUMO inh: -12; G6PDH counter: 10; PHOSPHO1 block: 9; p97 inh conf: 27*

Results for O=C1C=C(NCc2ccccc2)c2ccccc2C1=O ?
PfM18AAP inh: 7; p97 inhibitor: 48*; UBC9 SUMO inh: 99; G6PDH counter: 53*; PHOSPHO1 block: 37; p97 inh conf: 33*

What do the screens show for `CC1CC(C)CN(C(=O)COC(=O)c2nn(C)c(=O)c3ccccc23)C1` (centres undefined)?
HDAC3 inh: 1

What do the screens show for `O=C1CC(=O)N(c2cccc(F)c2)N1`?
PfM18AAP inh: 5; p97 inhibitor: 22*; UBC9 SUMO inh: 4; G6PDH counter: -1; PHOSPHO1 block: 24; p97 inh conf: 9
